Drawing on PubChem BioAssay, this text covers composite z-score and z-score for 17 compounds.

SMILES strings stand for the structures. Active and inactive are the calls of the source. Unless noted, how the calls were made is not given here.

Test [1] relates to XIP peptide (Xip251-270) binding. Description: XIP fragment 251-270 binding compounds – biochemical, small-molecule microarray, fluorescence 635/667 nm, 0.1 µg/mL protein, primary screen (AID 1182). The settings on record: fluorescent protein binding, 635 nm, higher = more signal, called active from +8 up or from −8 down.
Another test deals with XIP peptide (Xip251-270). Description: compounds binding XIP fragment 251-270 – biochemical, small-molecule microarray, fluorescence 635/667 nm, 0.5 µg/mL protein, primary screen (AID 1183). As to conditions: fluorescence 635 nm, higher = more signal.
Test [2] can be described thus: blood-stage malaria parasite viability loss – strain 3D7, DAPI fluorescence, 100 nL, primary screen (AID 1184).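 Further: parasites grown inside human red blood cells in medium with human serum.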 The settings on record: P. falciparum 3D7 growth, 3 d, higher = more signal.
In test [3] the target is Homeobox protein Hox-A13 (Mus musculus) (UniProt Q62424). Description: disruptors of Hoxa13 oligonucleotide interaction – biochemical, fluorescence polarization, labeled oligonucleotide, primary screen (AID 1185). The settings on record: Hoxa13:DNA binding, 15 min, higher = more signal, called active from +8 up or from −8 down. On the technique in general: Polarisation of emitted light reports the rotation of a fluorescent probe.

Test [4] is described as follows: blockers of DNA damage checkpoint Chk1 activation – imaging, HeLa, hydroxyurea, phospho-Chk1 antibody, percent positive cells, primary screen (AID 1186). As to conditions: hydroxyurea-induced phospho-Chk1 immunofluorescence imaging, higher = more signal.
Test [5] in a line: blockers of DNA damage checkpoint Chk1 activation – imaging, HeLa, hydroxyurea, phospho-Chk1 nuclear intensity, primary screen (AID 1187). The settings on record: hydroxyurea-induced phospho-Chk1 immunofluorescence imaging, higher = more signal.

Chain of Homeobox protein Hox-A13 (Mus musculus) (Q62424 whole entry, looked up): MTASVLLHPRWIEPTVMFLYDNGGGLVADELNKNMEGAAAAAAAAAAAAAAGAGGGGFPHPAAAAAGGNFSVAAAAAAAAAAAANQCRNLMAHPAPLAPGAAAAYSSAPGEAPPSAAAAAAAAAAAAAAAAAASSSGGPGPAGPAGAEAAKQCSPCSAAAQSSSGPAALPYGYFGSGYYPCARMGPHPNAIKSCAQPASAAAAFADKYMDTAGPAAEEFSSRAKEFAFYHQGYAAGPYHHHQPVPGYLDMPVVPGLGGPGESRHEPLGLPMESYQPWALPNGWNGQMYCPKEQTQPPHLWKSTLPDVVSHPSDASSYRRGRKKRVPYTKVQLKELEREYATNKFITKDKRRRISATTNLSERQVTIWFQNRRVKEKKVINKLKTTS

Consider `COCCCNC(=O)[C@@]1(c2ccc([N+](=O)[O-])cc2)CC(=O)N(C(C)C)[C@@H]1c1ccc(CO)cc1`, for which the results for the composite z-score (in test [1]; with XIP peptide (Xip251-270)) were -1.3 (inactive) and 0.64, respectively. Also, the z-score in test [2] is 0.382; in test [3], -0.803 (inactive); in test [4], 0.0991 (inactive); in test [5], 0.621 (inactive).

For the compound `C=CCC(OC(C)=O)[C@@H]1[C@@H](N(Cc2cccc3ccccc23)C(=O)Cc2ccc(F)cc2)c2cc(OCCCO)ccc2N1C(=O)c1ccc(-c2ccccc2)cc1` (some centres not stated), the composite z-score is -1.31 (inactive) in test [1] and -1.14 in the test with XIP peptide (Xip251-270). The z-score was -1.69 in test [2], -1.09 (inactive) in test [3], 0.19 (inactive) in test [4] and -0.39 (inactive) in test [5].

As to `COCCOC(=O)N1C(=O)[C@@]2(c3cc(C#Cc4ccc(OC)cc4)ccc31)[C@H](c1ccc(OCCO)cc1)N1[C@H](c3ccccc3)[C@H](c3ccccc3)OC(=O)[C@H]1[C@@H]2C(=O)Nc1nc2ccccc2s1`, the composite z-score in test [1] is 0.968 (inactive); in the test with XIP peptide (Xip251-270) it was 0.414. The z-score in test [2] was -0.817; in test [3], 1.31 (inactive); in test [4], -0.007 (inactive); in test [5] it was 0.254 (inactive).

Take `CCc1cccc(NC(=O)O[C@H]2[C@H](OC(=O)Nc3ccccc3)[C@H](OC(=O)Nc3ccccc3)[C@@H](OC)O[C@@H]2CO)c1`: the composite z-score in test [1] is 1.54 (inactive); in the test on XIP peptide (Xip251-270), 0.829. The z-score in test [2] was -1.49; in test [3], -5.74 (inactive); in test [4], 0.156 (inactive); in test [5], 0.628 (inactive).

Regarding `O=C1NC(=O)C2C1C=CC(C(O)c1ccccn1)N2Nc1ccc(Cl)cc1Cl` (configuration not stated), the composite z-score is 0.628 (inactive) in test [1] and 0.326 with XIP peptide (Xip251-270). For the same compound, the z-score in test [2] is 0.358; in test [3] it was -4.45 (inactive); in test [4] it was -0.133 (inactive); in test [5], -0.18 (inactive).

Consider `[N-]=[N+]=NCc1ccccc1[C@@H]1OC(c2ccc(OCCCO)cc2)=N[C@]1(Cc1ccccc1N=[N+]=[N-])C(=O)NCCN1CCOCC1`, for which the composite z-score in test [1] is 0.24 (inactive); in the test on XIP peptide (Xip251-270), 0.878. Besides, the z-score in test [2] is -2.45; in test [3], -4.64 (inactive); in test [4], -0.276 (inactive); in test [5] it was -0.22 (inactive).

On to `COc1ccc([Si](C)(C)[C@@H]2[C@@H](CCn3cc([C@H](O)c4ccccc4)nn3)O[C@]3(C(=O)N(c4ccccc4)c4ccccc43)[C@H]2C)cc1`, for which the composite z-score in test [1] is -0.17 (inactive); in the test on XIP peptide (Xip251-270), 0.559. Besides, the z-score was -1.73 in test [2], -3.01 (inactive) in test [3], -0.431 (inactive) in test [4] and -0.361 (inactive) in test [5].

Consider `[N-]=[N+]=Nc1ccccc1[C@@H]1OC(c2ccc(OCCCO)cc2)=N[C@]1(Cc1ccccc1)C(=O)NCc1ccccc1`, for which the composite z-score in test [1] is 0.174 (inactive); with XIP peptide (Xip251-270) it was 0.804. In addition, the z-score in test [2] was -1.97; in test [3] it was -0.694 (inactive); in test [4] it was 0.458 (inactive); in test [5] it was 0.433 (inactive).

Regarding `C[C@]1(C(=O)O)c2ccccc2C(=O)N(Cc2ccc(OC(F)(F)F)cc2)[C@H]1c1ccc(CO)cc1`, the values for the composite z-score (in test [1]; in the test on XIP peptide (Xip251-270)) were -0.336 (inactive) and -1.05, respectively. Moreover, the z-score was 0.465 in test [2], -4.09 (inactive) in test [3], -0.159 (inactive) in test [4] and -0.344 (inactive) in test [5].

In the case of `CCOC(=O)C1=C[C@@H](c2ccccc2)N(S(=O)(=O)c2ccc(C)cc2)[C@H]1c1ccccc1`, the results for the composite z-score (in test [1]; in the test on XIP peptide (Xip251-270)) were 0.598 (inactive) and 0.303, respectively. For the same compound, the z-score in test [2] is -0.346; in test [3], 0.0724 (inactive); in test [4], 0.667 (inactive); in test [5] it was 0.529 (inactive).

`CN(C)C(=O)[C@@]1(Cc2ccccc2N=[N+]=[N-])N=C(c2ccc(OCCCO)cc2)O[C@H]1c1ccccc1`: the results for the composite z-score (in test [1]; in the test on XIP peptide (Xip251-270)) were 1.47 (inactive) and 0.821, respectively. Also, the z-score in test [2] is -2.19; in test [3], -4.9 (inactive); in test [4] it was -0.279 (inactive); in test [5] it was -0.303 (inactive).

Regarding `O=C1C2C=CC(C(O)c3ccco3)N(Nc3ccccc3)C2C(=O)N1c1ccccc1` (configuration not stated), the results for the composite z-score (in test [1]; with XIP peptide (Xip251-270)) were 1.11 (inactive) and 0.8, respectively. The z-score is 0.125 in test [2], -2.27 (inactive) in test [3], 0.209 (inactive) in test [4] and -0.0253 (inactive) in test [5].

`NCCCCCNC(=O)[C@H]1C[C@H]2C(=O)N[C@@H](Cc3ccccc3)C(=O)N2[C@H]1c1ccc(O)cc1`: the values for the composite z-score (in test [1]; with XIP peptide (Xip251-270)) were 1.46 (inactive) and 0.75, respectively. Also, the z-score in test [2] was -0.236; in test [3], -3.78 (inactive); in test [4], 1.01 (inactive); in test [5], 0.921 (inactive).

As for `O=C1C[C@@](C(=O)NCC(F)(F)F)(c2ccc([N+](=O)[O-])cc2)[C@@H](c2ccc(CO)cc2)N1CC12CC3CC(CC(C3)C1)C2`, the composite z-score in test [1] was 1.13 (inactive); with XIP peptide (Xip251-270), 0.709. In addition, the z-score in test [2] was -1.43; in test [3], -4.42 (inactive); in test [4] it was -0.123 (inactive); in test [5] it was -0.661 (inactive).

As for `COc1ccc(C#Cc2ccc3c(c2)[C@]2(C(=O)N3)[C@H](c3ccc(OCCO)cc3)N3[C@H](c4ccccc4)[C@H](c4ccccc4)OC(=O)[C@H]3[C@@H]2C(=O)N2CCc3cc(OC)c(OC)cc3C2)cc1`, the figures for the composite z-score (in test [1]; with XIP peptide (Xip251-270)) were 0.119 (inactive) and 0.659, respectively. Further, the z-score in test [2] was -1.92; in test [3], 2.11 (inactive); in test [4], -0.0018 (inactive); in test [5], 0.0006 (inactive).

As to `COc1ccc([Si](C)(C)[C@H]2[C@H](CCO)O[C@@]3(C(=O)N(Cc4ccccc4)c4ccc(N5C(=O)c6ccccc6Oc6ccccc65)cc43)[C@@H]2C)cc1`, the composite z-score was 0.823 (inactive) in test [1] and 0.601 in the test on XIP peptide (Xip251-270). In addition, the z-score was -1.75 in test [2], -1.76 (inactive) in test [3], 0.564 (inactive) in test [4] and -0.608 (inactive) in test [5].

Consider `COCCOC(=O)N1C(=O)[C@@]2(c3cc(C#CCNC(N)=O)ccc31)[C@H](c1ccc(OCCO)cc1)N1[C@H](c3ccccc3)[C@H](c3ccccc3)OC(=O)[C@H]1[C@@H]2C(=O)NC[C@H](O)c1ccccc1`, for which the figures for the composite z-score (in test [1]; in the test on XIP peptide (Xip251-270)) were 0.586 (inactive) and 0.644, respectively. For the same compound, the z-score was -0.599 in test [2], -1.94 (inactive) in test [3], -0.3 (inactive) in test [4] and -0.102 (inactive) in test [5].
